In PubChem BioAssay (NCI):
The panel holds about 79,000 compounds, 15% with a hit somewhere; the sample as a whole holds those more often. Calls of active or inactive are those of the source. Rule as the data show it: active = growth inhibition above about 70%; inactive = the rest.

How the values were obtained:
[1] = NCI Yeast Anticancer Drug Screen. Data for the rad52 strain (AID 147);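 also: 0% = growth of vehicle-treated control cultures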; conditions: S. cerevisiae rad52 mutant growth inhibition, hits give high values
In short: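 Growth of repair-deficient yeast cells was compared between compound-treated and vehicle-treated cultures to give percent inhibition.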

[2] = NCI Yeast Anticancer Drug Screen. Data for the wt1 strain (AID 149);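 also: 0% = growth of vehicle-treated wt1 cultures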; conditions: S. cerevisiae wt1 strain (SPY 50644) growth inhibition, hits give high values
In short: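 Measured: growth of wt1 yeast under compound versus vehicle treatment, reported as inhibition.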

[3] = NCI Yeast Anticancer Drug Screen. Data for the rad50EPP+ strain (AID 151);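 also: 0% = growth of vehicle-treated control cultures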; conditions: S. cerevisiae rad50 mutant strain, hits give high values
In short: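 Measured: growth inhibition of rad50EPP+ yeast. Reference: vehicle-treated controls. Screen uses strains with defined genetic alterations in DNA damage repair or cell cycle control.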

[4] = NCI Yeast Anticancer Drug Screen. Data for the mgt1 strain (AID 153); conditions: S. cerevisiae mgt1 mutant growth inhibition, hits give high values
In short: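 Compounds were applied to mgt1 mutant yeast, and growth was then compared against vehicle-treated control cultures to give percent inhibition.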

[5] = NCI Yeast Anticancer Drug Screen. Data for the mec2-1 strain (AID 157); conditions: S. cerevisiae mec2-1 strain, hits give high values
In short: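 Compounds were applied to mec2-1 yeast cells. Their growth was then compared with that of vehicle-treated cultures to give growth inhibition.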

[6] = NCI Yeast Anticancer Drug Screen. Data for the rad14 strain (AID 159);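 also: 0% = growth of vehicle-treated control cultures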; conditions: S. cerevisiae rad14 strain growth inhibition, hits give high values
In short: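 Here, inhibition of yeast growth was measured after compound exposure, using a strain with a genetic defect in DNA damage repair and vehicle-treated cultures as the reference.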

[7] = NCI Yeast Anticancer Drug Screen. Data for the sgs1 mgt1 strain (AID 161);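 also: 0% = growth of cultures given vehicle only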; conditions: S. cerevisiae sgs1 mgt1 strain, hits give high values
In short: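 Percent growth inhibition was derived by comparing compound-exposed mutant yeast with vehicle-exposed cultures. The strain carries alterations in DNA damage repair.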

[8] = NCI Yeast Anticancer Drug Screen. Data for the CLN2oe strain (AID 163);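 also: 0% = growth of vehicle-only control cultures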; conditions: S. cerevisiae CLN2oe strain, hits give high values
In short: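 Cells of an engineered yeast line with disturbed cell-cycle regulation are treated with compound. Inhibition of growth is then calculated relative to the vehicle-treated reference.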

[9] = NCI Yeast Anticancer Drug Screen. Data for the bub3 strain (AID 167); conditions: S. cerevisiae bub3 mutant strain, hits give high values
In short: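 Whole-cell yeast assay. The mutant strain was incubated with compounds, and growth inhibition was determined by comparison with vehicle-treated cells.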

[10] = NCI Yeast Anticancer Drug Screen. Data for the wt2 strain (AID 169);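 also: 0% = growth of vehicle-treated yeast cultures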; conditions: S. cerevisiae wt2 strain growth inhibition, hits give high values
In short: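 Growth of compound-treated yeast is measured and expressed as inhibition relative to vehicle-only controls.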

[11] = NCI Yeast Anticancer Drug Screen. Data for the mlh1 strain (AID 171);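 also: 0% = growth of vehicle-treated control cultures of the same strain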; conditions: S. cerevisiae mlh1 strain growth inhibition, hits give high values
In short: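 Test agents were incubated with yeast bearing a defined DNA damage repair or cell cycle control alteration; values are growth inhibition normalised to vehicle-treated cultures.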

[12] = NCI Yeast Anticancer Drug Screen. Data for the sgs1 strain (AID 173);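 also: 0% = growth of vehicle-only control cultures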; conditions: S. cerevisiae sgs1 mutant, hits give high values
In short: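 Strain with an altered DNA repair or cell cycle pathway exposed to compound. Growth then measured. Value = inhibition versus vehicle control.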

[13] = NCI Yeast Anticancer Drug Screen. Data for the mlh1 rad18 strain (AID 175); conditions: S. cerevisiae mlh1 rad18 strain growth inhibition, hits give high values
In short: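 A repair-deficient yeast strain is exposed to test compound, and growth is scored relative to vehicle-treated controls.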

[14] = NCI Yeast Anticancer Drug Screen. Data for the rad18 strain (AID 177); conditions: S. cerevisiae rad18 mutant growth inhibition, hits give high values
In short: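 DNA-repair-defective yeast; compound treatment; growth inhibition scored against vehicle.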

[15] = NCI Yeast Anticancer Drug Screen. Data for the rad50 strain (AID 155);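 also: 0% = growth of vehicle-only cultures of the same strain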; conditions: S. cerevisiae rad50 strain growth inhibition, hits give high values
In short: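 Growth of the mutant yeast was measured after compound exposure and referenced to vehicle-treated cultures.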

[16] = NCI Yeast Anticancer Drug Screen. Data for the cln2 rad14 strain (AID 165);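 also: 0% = growth equal to vehicle treated cultures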; conditions: S. cerevisiae cln2 rad14 strain, hits give high values
In short: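 Strain: cln2 rad14 yeast, altered in cell cycle control and DNA damage repair. Read-out: growth inhibition vs vehicle.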

[17] = at 5.0 µM (retest, dose inferred, filed as 0.5)
[18] = at 50.0 µM (retest, dose inferred, filed as 5.0)

Measured: growth inhibition

Cc1ccc(CSC(N)=Nc2ccccc2)cc1C
active: [4]; at 100.0 µM 81% | [9]; at 50.0 µM 80% | [12]; at 100.0 µM 73%
inactive: [1]; at 1.2 µM 20% | [1]; at 3.7 µM 21% | [1]; at 11.0 µM 21% | [1]; at 33.0 µM 24% | [1]; at 100.0 µM 30% | [2]; at 1.2 µM 3% | [2]; at 3.7 µM 13% | [2]; at 11.0 µM 0% | [2]; at 33.0 µM 4% | [2]; at 100.0 µM 21% | [3]; at 1.2 µM 4% | [3]; at 3.7 µM 12% | [3]; at 11.0 µM 11% | [3]; at 33.0 µM 4% | [3]; at 100.0 µM 15% | [4]; at 1.2 µM 6% | [4]; at 3.7 µM -1% | [4]; at 11.0 µM -8% | [4]; at 33.0 µM 14% | [5]; at 1.2 µM -3% | [5]; at 3.7 µM 10% | [5]; [17] -11% | [5]; at 11.0 µM -11% | [5]; at 33.0 µM 1% | [5]; [18] -22% | [5]; at 50.0 µM 24.2% | [5]; at 100.0 µM 40% | [6]; at 1.2 µM -22% | [6]; at 3.7 µM -14% | [6]; at 11.0 µM -17% | [6]; at 33.0 µM 10% | [6]; at 100.0 µM 64% | [7]; [17] -10% | [7]; [18] 38% | [7]; at 50.0 µM 53.2% | [8]; at 1.2 µM 6% | [8]; at 3.7 µM 10% | [8]; at 11.0 µM -1% | [8]; at 33.0 µM 7% | [8]; at 100.0 µM 46% | [9]; at 1.2 µM 4% | [9]; at 3.7 µM 5% | [9]; [17] 11% | [9]; at 11.0 µM -4% | [9]; at 33.0 µM 14% | [9]; [18] 22% | [9]; at 100.0 µM 34% | [10]; at 1.2 µM 2% | [10]; at 3.7 µM -3% | [10]; at 11.0 µM -13% | [10]; at 33.0 µM -5% | [10]; at 100.0 µM 66% | [11]; at 1.2 µM -7% | [11]; at 3.7 µM -12% | [11]; at 11.0 µM -6% | [11]; at 33.0 µM 4% | [11]; at 100.0 µM 66% | [12]; at 1.2 µM 6% | [12]; at 3.7 µM 0% | [12]; at 11.0 µM 7% | [12]; at 33.0 µM 19% | [13]; [17] -5% | [13]; [18] 41% | [13]; at 50.0 µM 42% | [14]; at 1.2 µM 6% | [14]; at 3.7 µM -7% | [14]; at 11.0 µM 2% | [14]; at 33.0 µM 0% | [14]; at 100.0 µM 31%

O=S(=O)(CCCl)c1ccccc1Cl
inactive: [1]; at 1.2 µM -5% | [1]; at 3.7 µM 1% | [1]; at 11.0 µM 42% | [2]; at 1.2 µM 3% | [2]; at 3.7 µM 23% | [2]; at 11.0 µM 33% | [3]; at 1.2 µM -7% | [3]; at 3.7 µM 15% | [3]; at 11.0 µM 43% | [15]; at 1.2 µM -8% | [15]; at 3.7 µM -12% | [15]; [17] -119% | [15]; at 11.0 µM 65% | [5]; at 1.2 µM 2% | [5]; at 3.7 µM 8% | [5]; [17] -36% | [5]; at 11.0 µM 19% | [6]; at 1.2 µM -2% | [6]; at 3.7 µM 11% | [6]; at 11.0 µM 45% | [7]; [17] -42% | [8]; at 1.2 µM -5% | [8]; at 3.7 µM -2% | [8]; at 11.0 µM 3% | [8]; at 33.0 µM 68% | [16]; [17] -42% | [16]; [18] 25% | [9]; at 1.2 µM -1% | [9]; at 3.7 µM 6% | [9]; [17] -59% | [9]; at 11.0 µM 38% | [10]; at 1.2 µM 8% | [10]; at 3.7 µM 32% | [10]; at 11.0 µM 64% | [11]; at 1.2 µM -10% | [11]; at 3.7 µM -1% | [11]; at 11.0 µM 27% | [12]; at 1.2 µM -5% | [12]; at 3.7 µM 0% | [12]; at 11.0 µM 64% | [13]; [17] -115% | [14]; at 1.2 µM -1% | [14]; at 3.7 µM 13%
active: [1]; at 33.0 µM 93% | [1]; at 100.0 µM 99% | [2]; at 33.0 µM 94% | [2]; at 100.0 µM 98% | [3]; at 33.0 µM 79% | [3]; at 100.0 µM 84% | [15]; at 33.0 µM 94% | [15]; [18] 79% | [15]; at 50.0 µM 94.2% | [15]; at 100.0 µM 98% | [5]; at 33.0 µM 83% | [5]; [18] 79% | [5]; at 50.0 µM 91.8% | [5]; at 100.0 µM 98% | [6]; at 33.0 µM 91% | [6]; at 100.0 µM 99% | [7]; [18] 87% | [7]; at 50.0 µM 90.8% | [8]; at 100.0 µM 97% | [16]; at 50.0 µM 84.3% | [9]; at 33.0 µM 94% | [9]; [18] 80% | [9]; at 50.0 µM 90.7% | [9]; at 100.0 µM 98% | [10]; at 33.0 µM 98% | [10]; at 100.0 µM 99% | [11]; at 33.0 µM 90% | [11]; at 100.0 µM 97% | [12]; at 33.0 µM 95% | [12]; at 100.0 µM 99% | [13]; [18] 81% | [13]; at 50.0 µM 90.2% | [14]; at 11.0 µM 83% | [14]; at 33.0 µM 96% | [14]; at 100.0 µM 98%
